Screening results: PubChem, Sanford-Burnham Center for Chemical Genomics
Hits are enriched below; roughly 31% of the tested compounds scored in any of these assays.
PLAP act = activates human placental alkaline phosphatase; purified PLAP enzyme, luminescent substrate read-out; active compounds read high; activation fold at 20 µM; hit rate 1.2% among 96,000; AID 696; in the data active = activation fold above about 2
CYP2C9 inhib = blocks human cytochrome P450 2C9; inhibition, % at 5 µM; hit rate 20% among 96,000; CYP2C9 Supersomes, luciferin-H conversion, luminescence; AID 777;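 active = blocking of liver enzyme CYP2C9 beyond about 50% at 5 µM, limit read from the data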
Target sequence (P11712 whole entry, looked up): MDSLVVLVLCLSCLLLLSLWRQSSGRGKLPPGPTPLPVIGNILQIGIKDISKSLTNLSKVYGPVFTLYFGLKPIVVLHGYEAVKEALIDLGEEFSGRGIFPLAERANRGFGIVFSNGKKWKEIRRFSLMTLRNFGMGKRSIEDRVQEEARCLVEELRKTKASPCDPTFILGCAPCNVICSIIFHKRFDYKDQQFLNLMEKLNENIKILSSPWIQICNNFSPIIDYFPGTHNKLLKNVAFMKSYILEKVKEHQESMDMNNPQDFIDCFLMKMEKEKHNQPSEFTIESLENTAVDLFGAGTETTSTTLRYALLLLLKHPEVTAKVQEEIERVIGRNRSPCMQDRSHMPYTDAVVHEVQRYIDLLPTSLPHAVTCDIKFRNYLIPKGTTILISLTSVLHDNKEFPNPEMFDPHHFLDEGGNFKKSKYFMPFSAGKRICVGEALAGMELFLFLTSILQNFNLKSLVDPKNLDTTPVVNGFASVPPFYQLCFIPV
CYP2C19 inhib = inhibitors of human CYP2C19. P33261. CYP2C19 Supersomes, luciferin-H EGE luminescence, 30 min. inhibition, % at 5 µM. hit rate 21% among 96,000. AID 778;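 active = CYP2C19 inhibition above a set limit at 5 µM in the primary screen, cut at about 50% in these data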;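 note: plate controls were negative control wells for no effect and 2.5 mM tranylcypromine positive control for full effect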
CYP2C9 act = CYP2C9 (human) activation; recombinant CYP2C9, luciferin-H conversion, luminescence; active compounds read high; factor 1 = untreated enzyme, 0 = blocked; activation factor at 5 µM; hit rate 1.4% among 96,000; AID 1024;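 active = activation factor of 2 or more for CYP2C9 at a 5 µM dose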;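 note: 0 = sulfaphenazole-blocked wells and 1 = vehicle-only wells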
CYP2C19 act = increases human CYP2C19 enzyme activity; activation factor at 5 µM; 96,000 tested, under 10 active; recombinant CYP2C19, luciferin-H EGE luminescence; active compounds read high; 0 = fully inhibited enzyme, 1 = untreated enzyme; P33261;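 active = activation factor of at least 2 at 5 µM in the primary screen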;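 note: 0 = wells with 2.5 mM tranylcypromine and 1 = vehicle-only wells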
Starred values were filed as active, the others as inactive; . = not tested or not shown.

SMILES | PLAP act | CYP2C9 inhib | CYP2C19 inhib | CYP2C9 act | CYP2C19 act
COc1ccc(-c2nnn(CC(=O)NCc3cccs3)n2)cc1OC | 0.9 | 3 | 27 | 1 | 0.7
COc1ccc(CNC(=O)CN(C(=O)CCC(=O)Nc2ccccn2)c2ccccc2OC)cc1 | 1.4 | 64* | 44 | 0.4 | 0.6
Cc1ccc(S(=O)(=O)/N=c2\sccn2C)cc1 | 1 | -122 | 21 | 2.2* | 0.8
c1ccc(OCCSc2nnnn2C2CCCCC2)cc1 | 1.2 | 82* | 68* | 0.2 | 0.3
CCOC(=O)C1CCCN(S(=O)(=O)c2ccc(OC)c3ccccc23)C1 (stereo not drawn) | 1.8 | 21 | 98* | 0.8 | 0
Cc1nc(N2CCN(c3ccccc3)CC2)[nH]c(=O)c1Cc1cccc2ccccc12 | 1.1 | . | . | . | .
O=C(NC1CC1)C1CCN(c2ncnc3c2sc2cccc(F)c23)CC1 | 1.7 | 73* | 61* | 0.3 | 0.4
COc1ccccc1/C=C/C(=O)c1c2c(c(C)[nH]c1=O)CCCC2 | 1.1 | -128 | 23 | 2.3* | 0.8
COc1ccc2c(c1)c(=O)oc1cc(OCC(=O)NC3CCCCC3)ccc12 | 0.9 | 32 | 89* | 0.7 | 0.1
COC(=O)c1ccccc1NC(=O)C1CCN(C(=O)c2cc(OC)c(OC)c(OC)c2)CC1 | 1.6 | 91* | 18 | 0.1 | 0.8
N#Cc1nc(-c2ccccc2Cl)oc1NCC1CCCO1 (stereo not drawn) | 1.3 | 64* | 64* | 0.4 | 0.4
CN(Cc1ccccc1)S(=O)(=O)c1ccc(NC(=O)C2CCCO2)cc1 (stereo not drawn) | 0.9 | 55* | 12 | 0.5 | 0.9
O=C(CSc1nnnn1C1CCCCC1)Nc1cccc(NC(=O)c2ccco2)c1 | 0.8 | 77* | 69* | 0.2 | 0.3
CC(=O)N(Cc1ccc2c(c1)OCO2)C1CC(=O)N(CCc2ccccc2)C1=O (stereo not drawn) | 1.5 | 53* | 70* | 0.5 | 0.3
CCOC(=O)CC(=O)CSc1nc2nc(C)cc(C)n2n1 | 1.4 | 17 | 19 | 0.8 | 0.8
Cn1c(=O)n(C)c2cc(S(=O)(=O)N3CCOCC3)ccc21 | 0.8 | -8 | -9 | 1.1 | 1.1
CCc1ccc(/C=C/C(=O)c2c(C)cc(C)[nH]c2=O)cc1 | 1.4 | -23 | 80* | 1.2 | 0.2
Cc1ccc(N(C(=O)c2csnn2)C(C(=O)NC(C)(C)C)c2ccncc2)cc1 (stereo not drawn) | 1 | 9 | 22 | 0.9 | 0.8
O=C(Nc1cccc(C(F)(F)F)c1)c1cccnc1N1CCCC1 | 0.8 | -239 | 48 | 3.4* | 0.5
Cc1n[nH]c(C)c1S(=O)(=O)N1CCN(C2CCCCC2)CC1 | 1.7 | 28 | 1 | 0.7 | 1
CC1=C(C(=O)OCC2CCCO2)C(c2ccccc2)NC(=O)N1 (stereo not drawn) | 1 | 18 | 62* | 0.8 | 0.4
Cc1ccc(S(=O)(=O)NNc2nc3ccccc3nc2C(F)(F)F)cc1 | 1.8 | 50* | 67* | 0.5 | 0.3
COc1cccc(N2C(=O)CC(N3CCc4ccccc43)C2=O)c1 (stereo not drawn) | 1.3 | -43 | 83* | 1.4 | 0.2
CCC(C)C(NC(=O)C1CCC(C)CC1)C(=O)Nc1cc(OC)ccc1OC (stereo not drawn) | 1.2 | 69* | 12 | 0.3 | 0.9
CN(C1CCS(=O)(=O)C1)S(=O)(=O)c1ccc(N2CCCC2=O)cc1 (stereo not drawn) | 0.9 | 17 | -2 | 0.8 | 1
SMILES | PLAP act | CYP2C9 inhib | CYP2C19 inhib | CYP2C9 act | CYP2C19 act
Cc1[nH]c2ccccc2c1CCC(N)=O | 0.8 | -211 | 53* | 3.1* | 0.5
N/C(=N\S(=O)(=O)c1cccs1)c1ccccc1 | 0.9 | -47 | 92* | 1.5 | 0.1
O=P(CCCCCCCCCP(=O)(c1ccccc1)c1ccccc1)(c1ccccc1)c1ccccc1 | . | 99* | 80* | 0 | 0.2
Cc1nc2nc(SCC(=O)N3CCOCC3)nn2c(C)c1Cc1c(F)cccc1Cl | 1.4 | 53* | 18 | 0.5 | 0.8
COc1ccc(C2Nc3ccccc3C(=O)N2Cc2ccco2)cc1COc1ccc(NC(C)=O)cc1 (stereo not drawn) | 1.7 | 100* | 85* | 0 | 0.2
CCCC(C)NS(=O)(=O)c1ccc(OC)c(C)c1 (stereo not drawn) | 0.8 | -84 | 81* | 1.8 | 0.2
Cc1cc(C)c(-c2cc(C(=O)Nc3c(C)n(C)n(-c4ccccc4)c3=O)[nH]n2)c(O)c1 | 2.2* | -2 | 18 | 1 | 0.8
COc1ccccc1NC(=O)C(NC(=O)OC(C)(C)C)C(C)OCc1ccccc1 (stereo not drawn) | 1.4 | 23 | 22 | 0.8 | 0.8
CC(=O)N1N=C(c2ccc(C)cc2)OC1c1ccc(C)cc1 (stereo not drawn) | 1.2 | 20 | 19 | 0.8 | 0.8
FC(F)(F)c1cccnc1N1CCN(c2ncnc3nc[nH]c23)CC1 | 1.5 | 38 | 83* | 0.6 | 0.2
CCN(CCCNC(=O)COc1cc(=O)n(C)c2ccccc12)c1cccc(C)c1 | 1.1 | 11 | 27 | 0.9 | 0.7
O=C(Cn1cnc2c(oc3ccccc32)c1=O)N1CCN(c2ccccc2)CC1 | 0.9 | -18 | -23 | 1.2 | 1.2
COc1ccc(NC(=O)C2CCN(C(=O)NCc3ccccc3)CC2)cc1 | 1 | 9 | 0 | 0.9 | 1
CC(Oc1ccccc1)c1ccnn1S(=O)(=O)c1ccccc1 (stereo not drawn) | 0.9 | 64* | 43 | 0.4 | 0.6
CC(=O)N1CCN(Cc2ccc(Br)s2)CC1 | 1.3 | -28 | 31 | 1.3 | 0.7
COc1cc(C(=O)N2CCN(Cc3ccccc3C(F)(F)F)CC2)cc(OC)c1OC | 1.5 | -21 | 23 | 1.2 | 0.8
COc1ccccc1OC1=NS(=O)(=O)c2ccccc21 | 0.9 | -12 | -15 | 1.1 | 1.2
CCS(=O)(=O)N1CCC(C(=O)N2CCc3ccccc3C2)CC1 | 0.9 | -20 | 60* | 1.2 | 0.4
Cc1ccc(N(Cc2cc(=O)[nH]c3ccccc23)C(=O)c2ccco2)cc1 | 1.2 | 30 | 0 | 0.7 | 1
Cc1ccc2c(c1)c(C)c(C)n2CC(O)Cn1nnc2ccccc21 (stereo not drawn) | 1.6 | 64* | 40 | 0.4 | 0.6
Cc1nc(NC(=O)CC(C)C)sc1-c1csc(Nc2ccc(Cl)cc2Cl)n1 | 1.1 | 24 | 1 | 0.8 | 1
COC(=O)Nc1cccn(Cc2c(Cl)cccc2Cl)c1=O | 1.1 | -145 | 87* | 2.5* | 0.1
Cc1cc(C)c(-c2noc(C(=O)OC(C)(C)C)c2C(=O)OC(C)(C)C)c(C)c1 | 1 | 12 | 16 | 0.9 | 0.8
Cc1ccc(S(=O)(=O)N2CCOCC2)cc1C(=O)N1c2ccccc2Sc2ccccc21 | 1.3 | 61* | 14 | 0.4 | 0.9
CCCCCOC(=O)C1[C@H]2C(=O)N(CCCOC)C[C@]23C=C[C@H]1O3 (stereo partly drawn) | 1.6 | 0 | -3 | 1 | 1
Fc1cccc(-c2cc3nc4c(c(N5CCC6(CC5)OCCO6)n3n2)CCCC4)c1 | 1.5 | 74* | 26 | 0.3 | 0.7
Cc1ccc(-n2ncc3c2ncn2c(C)nnc32)cc1C | 0.9 | 16 | -2 | 0.8 | 1
Cc1ccc(-c2csc3nnc(SCC(=O)N4CCN(Cc5ccccc5)CC4)n23)cc1 | 1.5 | 68* | 57* | 0.3 | 0.4
